Compound in the assay: c1cn2cc(-c3ccc4cn[nH]c4c3)nc(Nc3ccc(N4CCOCC4)cc3)c2n1 [entospletinib]
Put plainly: log2 fold change, soluble protein after heating vs DMSO (PISA); higher = thermal stabilisation; K562 cells, 10 uM, 30 min; active = over 0.2 and 3.5 SD of the protein, either way, in both replicates (recomputed). An outline of the steps: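 K562 cells at 2×10^6 cells/mL were treated for 30 min with 10 μM compound, and aliquots were heated for 3 min over 48°C-58°C before pooling. Extraction used PBS with 0.5% NP-40 at 4°C, and soluble protein was the supernatant after 21,000xg for 90 min, measured by TMTpro 16plex LC-MS/MS with channel sums equalised. Thermal stability values, relative to control samples and from duplicates, are log2 fold changes.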

Here are results for 16 targets from the supplement of paper PMC10849652.

Of roughly 7,900 targets only a part is listed; those with a hit were picked by preference. About 0.6% of all pairs of compound and target were hits. Values without a mark were called inactive.

UniProt Q9BZI7, sequence (Q9BZI7 whole entry, looked up): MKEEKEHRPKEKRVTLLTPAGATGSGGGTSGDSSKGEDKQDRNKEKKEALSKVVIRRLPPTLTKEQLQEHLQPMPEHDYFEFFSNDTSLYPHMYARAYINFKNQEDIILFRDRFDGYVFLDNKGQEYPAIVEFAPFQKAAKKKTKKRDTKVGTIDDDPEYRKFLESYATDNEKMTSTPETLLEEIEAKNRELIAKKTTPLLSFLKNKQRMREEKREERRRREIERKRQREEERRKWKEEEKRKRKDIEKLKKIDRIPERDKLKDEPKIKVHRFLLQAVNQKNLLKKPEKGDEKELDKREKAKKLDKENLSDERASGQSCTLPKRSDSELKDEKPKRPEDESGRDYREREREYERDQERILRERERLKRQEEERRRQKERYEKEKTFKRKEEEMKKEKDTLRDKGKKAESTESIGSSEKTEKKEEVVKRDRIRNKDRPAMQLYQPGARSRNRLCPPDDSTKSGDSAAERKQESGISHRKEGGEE
UniProt Q502W6, sequence (Q502W6 whole entry, looked up): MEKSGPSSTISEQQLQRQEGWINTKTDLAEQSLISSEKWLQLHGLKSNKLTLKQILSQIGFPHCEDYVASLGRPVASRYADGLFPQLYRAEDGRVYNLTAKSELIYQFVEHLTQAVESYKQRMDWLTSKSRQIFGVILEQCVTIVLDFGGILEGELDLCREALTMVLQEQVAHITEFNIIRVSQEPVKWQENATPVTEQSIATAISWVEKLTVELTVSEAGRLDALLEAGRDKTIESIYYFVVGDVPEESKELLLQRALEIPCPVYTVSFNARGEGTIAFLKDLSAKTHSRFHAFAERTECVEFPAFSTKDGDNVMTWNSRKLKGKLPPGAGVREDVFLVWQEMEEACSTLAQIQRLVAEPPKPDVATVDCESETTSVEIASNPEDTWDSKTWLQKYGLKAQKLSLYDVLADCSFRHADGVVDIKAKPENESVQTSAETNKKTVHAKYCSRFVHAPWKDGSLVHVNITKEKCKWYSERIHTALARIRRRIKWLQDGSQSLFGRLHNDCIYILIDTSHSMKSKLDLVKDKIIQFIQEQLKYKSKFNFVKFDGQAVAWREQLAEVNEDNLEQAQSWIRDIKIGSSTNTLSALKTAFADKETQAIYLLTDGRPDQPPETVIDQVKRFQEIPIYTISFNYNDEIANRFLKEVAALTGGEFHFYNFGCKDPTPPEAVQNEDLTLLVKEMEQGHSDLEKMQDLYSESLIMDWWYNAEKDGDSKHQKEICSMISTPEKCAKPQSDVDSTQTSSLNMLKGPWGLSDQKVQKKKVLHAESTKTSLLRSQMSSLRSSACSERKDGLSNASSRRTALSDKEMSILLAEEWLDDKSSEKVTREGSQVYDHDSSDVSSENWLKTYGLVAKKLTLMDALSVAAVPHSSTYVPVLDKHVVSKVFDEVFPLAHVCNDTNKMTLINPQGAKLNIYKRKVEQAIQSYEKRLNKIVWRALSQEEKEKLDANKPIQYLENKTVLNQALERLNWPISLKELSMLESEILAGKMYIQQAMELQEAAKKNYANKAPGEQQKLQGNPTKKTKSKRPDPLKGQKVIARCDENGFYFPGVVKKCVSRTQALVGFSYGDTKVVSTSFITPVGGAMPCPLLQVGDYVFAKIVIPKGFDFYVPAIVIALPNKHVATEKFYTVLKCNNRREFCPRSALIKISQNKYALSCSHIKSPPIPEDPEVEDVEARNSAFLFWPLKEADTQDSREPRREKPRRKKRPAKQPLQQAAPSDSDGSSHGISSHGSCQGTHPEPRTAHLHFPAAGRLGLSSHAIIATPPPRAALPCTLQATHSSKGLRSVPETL
UniProt O95801, sequence (O95801 whole entry, looked up): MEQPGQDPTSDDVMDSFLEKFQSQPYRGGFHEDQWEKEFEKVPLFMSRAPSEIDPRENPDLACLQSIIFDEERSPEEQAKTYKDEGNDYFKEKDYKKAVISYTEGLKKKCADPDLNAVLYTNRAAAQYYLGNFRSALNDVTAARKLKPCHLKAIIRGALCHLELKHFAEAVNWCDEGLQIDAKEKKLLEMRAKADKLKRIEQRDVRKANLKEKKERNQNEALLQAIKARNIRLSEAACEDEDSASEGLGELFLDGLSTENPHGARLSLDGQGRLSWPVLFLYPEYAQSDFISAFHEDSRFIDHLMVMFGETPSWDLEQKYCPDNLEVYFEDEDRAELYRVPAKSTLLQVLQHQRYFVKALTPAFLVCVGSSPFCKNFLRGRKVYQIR
UniProt O14980, sequence (O14980 whole entry, looked up): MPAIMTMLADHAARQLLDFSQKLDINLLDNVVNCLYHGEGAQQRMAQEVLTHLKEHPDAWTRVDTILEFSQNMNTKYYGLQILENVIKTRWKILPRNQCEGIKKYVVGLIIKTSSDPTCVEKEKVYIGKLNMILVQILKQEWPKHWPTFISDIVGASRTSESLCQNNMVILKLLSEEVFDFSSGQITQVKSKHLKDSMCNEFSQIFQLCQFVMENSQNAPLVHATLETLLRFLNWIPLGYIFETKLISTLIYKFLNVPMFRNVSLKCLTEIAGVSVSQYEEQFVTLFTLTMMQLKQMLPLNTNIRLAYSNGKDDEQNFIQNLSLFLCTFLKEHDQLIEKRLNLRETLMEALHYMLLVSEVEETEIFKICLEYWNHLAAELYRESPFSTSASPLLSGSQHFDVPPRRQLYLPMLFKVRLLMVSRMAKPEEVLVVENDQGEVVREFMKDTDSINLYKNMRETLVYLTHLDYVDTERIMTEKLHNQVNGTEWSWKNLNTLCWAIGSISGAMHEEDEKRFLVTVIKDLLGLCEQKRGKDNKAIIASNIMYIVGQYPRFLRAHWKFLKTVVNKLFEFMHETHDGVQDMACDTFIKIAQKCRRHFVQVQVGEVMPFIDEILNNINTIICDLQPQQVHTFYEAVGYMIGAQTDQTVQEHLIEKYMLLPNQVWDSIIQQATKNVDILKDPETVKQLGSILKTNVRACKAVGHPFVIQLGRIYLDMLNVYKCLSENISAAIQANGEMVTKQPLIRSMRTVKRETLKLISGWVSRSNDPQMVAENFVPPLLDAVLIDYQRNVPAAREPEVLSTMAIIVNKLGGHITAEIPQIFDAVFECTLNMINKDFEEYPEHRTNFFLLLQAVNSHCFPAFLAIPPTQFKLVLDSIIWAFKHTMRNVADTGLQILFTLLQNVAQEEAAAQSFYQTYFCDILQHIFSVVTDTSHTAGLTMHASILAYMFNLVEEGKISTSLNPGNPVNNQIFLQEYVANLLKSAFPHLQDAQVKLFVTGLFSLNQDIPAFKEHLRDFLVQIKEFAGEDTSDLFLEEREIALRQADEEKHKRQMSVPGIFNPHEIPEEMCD
UniProt Q9BVJ6, sequence (Q9BVJ6 whole entry, looked up): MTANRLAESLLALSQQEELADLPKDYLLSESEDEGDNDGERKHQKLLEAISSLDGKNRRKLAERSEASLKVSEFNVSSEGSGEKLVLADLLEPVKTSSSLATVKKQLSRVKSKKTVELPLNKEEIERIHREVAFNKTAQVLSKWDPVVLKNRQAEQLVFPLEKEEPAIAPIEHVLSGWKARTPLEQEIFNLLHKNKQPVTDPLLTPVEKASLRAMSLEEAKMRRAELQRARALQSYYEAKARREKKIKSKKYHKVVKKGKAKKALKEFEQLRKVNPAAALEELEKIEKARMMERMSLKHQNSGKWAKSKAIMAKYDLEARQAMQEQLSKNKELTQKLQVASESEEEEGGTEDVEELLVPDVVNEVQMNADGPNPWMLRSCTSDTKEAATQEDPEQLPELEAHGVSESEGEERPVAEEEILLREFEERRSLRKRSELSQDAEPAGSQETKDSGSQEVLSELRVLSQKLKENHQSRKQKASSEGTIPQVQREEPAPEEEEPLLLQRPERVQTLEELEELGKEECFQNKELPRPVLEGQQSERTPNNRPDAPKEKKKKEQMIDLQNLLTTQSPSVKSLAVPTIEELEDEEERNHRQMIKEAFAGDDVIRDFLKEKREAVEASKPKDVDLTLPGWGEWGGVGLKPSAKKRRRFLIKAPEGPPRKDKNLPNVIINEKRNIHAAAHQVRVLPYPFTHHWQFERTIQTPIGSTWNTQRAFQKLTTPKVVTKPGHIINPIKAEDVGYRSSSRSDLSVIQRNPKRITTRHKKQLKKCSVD
UniProt Q9NX61, sequence (Q9NX61 whole entry, looked up): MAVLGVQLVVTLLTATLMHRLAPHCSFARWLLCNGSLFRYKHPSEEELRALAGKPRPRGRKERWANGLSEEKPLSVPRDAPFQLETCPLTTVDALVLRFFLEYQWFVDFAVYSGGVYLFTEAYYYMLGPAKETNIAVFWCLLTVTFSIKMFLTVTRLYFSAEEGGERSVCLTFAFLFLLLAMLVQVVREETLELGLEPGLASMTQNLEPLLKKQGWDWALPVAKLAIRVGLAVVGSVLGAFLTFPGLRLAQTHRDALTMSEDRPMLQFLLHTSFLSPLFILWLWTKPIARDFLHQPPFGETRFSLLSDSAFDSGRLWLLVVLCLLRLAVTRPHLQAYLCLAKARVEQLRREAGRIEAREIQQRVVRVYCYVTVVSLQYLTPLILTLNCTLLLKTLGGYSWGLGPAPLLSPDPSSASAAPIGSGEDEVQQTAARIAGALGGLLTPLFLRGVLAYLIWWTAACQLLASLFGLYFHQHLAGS
UniProt Q6VEQ5, sequence (Q6VEQ5 whole entry, looked up): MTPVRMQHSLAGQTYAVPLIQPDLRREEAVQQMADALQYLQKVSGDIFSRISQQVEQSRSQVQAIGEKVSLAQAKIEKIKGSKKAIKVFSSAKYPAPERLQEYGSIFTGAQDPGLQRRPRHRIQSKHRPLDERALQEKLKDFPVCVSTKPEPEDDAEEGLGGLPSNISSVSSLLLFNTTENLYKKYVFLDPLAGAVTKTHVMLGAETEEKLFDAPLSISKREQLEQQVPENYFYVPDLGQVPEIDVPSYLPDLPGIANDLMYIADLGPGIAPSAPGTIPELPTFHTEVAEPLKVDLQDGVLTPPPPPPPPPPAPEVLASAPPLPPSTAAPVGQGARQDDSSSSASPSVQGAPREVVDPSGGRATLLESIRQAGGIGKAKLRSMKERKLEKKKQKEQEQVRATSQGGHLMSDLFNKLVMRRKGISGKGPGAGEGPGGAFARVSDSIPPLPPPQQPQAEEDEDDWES

As for TTC4 (UniProt O95801), the log2 fold change is -0.002.
In the case of WASH2P (UniProt Q6VEQ5) it was 0.015; in that of VPS51 (UniProt Q9UID3), 0.007.
In the case of WNK1 isoform 7 (UniProt Q9H4A3) it was -0.005; in that of UTP14A (UniProt Q9BVJ6), 0.042.
In the case of TMEM161A (UniProt Q9NX61) it was -0.026.
With XPO1 (UniProt O14980), the log2 fold change was -0.016.
VWA8 (UniProt A3KMH1): the log2 fold change is -0.03.
In the case of TNPO2 (UniProt O14787) it was -0.063; in that of TMEM263 (UniProt Q8WUH6), -0.032; in that of TUT4 (UniProt Q5TAX3), 0.066.
In the case of TMTC3 (UniProt Q6ZXV5) it was 0.007; in that of TNNC2 (UniProt P02585), -0.038.
In the case of UPF3B (UniProt Q9BZI7) it was 0.098; in that of TRMT10A (UniProt Q8TBZ6), -0.055; in that of VWA3B isoform 6 (UniProt Q502W6), -0.237.
